Sfp PPTase inh: blocks B. subtilis Sfp PPTase activity; 310,000 compounds, 3.5% hits; AID 1490; Potency, µM, without a hit: largest response in the series, negative = inhibition, usual class: inhibitors; Biochemical Sfp PPTase activity, qHTS; Q9F4F7;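 note: the enzyme is Sfp with the accession as filed and its product quenches rhodamine fluorescence; 0% = enzyme reaction without inhibitor and -100% = no enzyme wells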
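Fluorescence-quenching assay with 15 nM Sfp, 5 uM rhodamine-CoA and 12.5 uM BHQ-2-labelled ybbR peptide in pH 7.6 Hepes/MgCl2 buffer. Enzyme was pre-incubated with compound for 15 min at room temperature. Rate was taken from the 30-min fluorescence change (525/598 nm).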
G9a inh: G9a (human) methyltransferase inhibition; AID 504332; Potency, µM (highest dose often 102 µM), inactives show at the highest dose activity, negative = inhibition, most hits filed as inhibitors; G9a H3K9 monomethylation, AlphaScreen, 2 h; 350,000 compounds, 8.8% hits; Q96KQ7; note: % is set by controls: 0 for no effect and ±100 for the full control effect; nearly all actives have a fitted effect of over 75% in size
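Methyltransferase reactions run at room temperature for 2 h (20 nM enzyme, 500 nM biotin-H3K9 peptide, 20 uM SAM) after a 15 min compound preincubation; product detected by AlphaScreen beads and anti-H3K9me1 antibody.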
PLK1 PBD inh: inhibitors of human PLK1 polo-box domain binding; AID 720504; Plk1 PBD binding of FITC phosphopeptide, fluorescence polarization; 360,000 compounds, 2.8% hits; P53350; Potency, µM, for inactives: max response, negative = inhibition, most hits filed as inhibitors; note: series mostly up to about 57 µM; % is set by controls: 0 for no effect and ±100 for the full control effect; nearly all actives have a fitted effect of over 65% in size
Target sequence (P53350 whole entry, looked up, the tested form may be a part): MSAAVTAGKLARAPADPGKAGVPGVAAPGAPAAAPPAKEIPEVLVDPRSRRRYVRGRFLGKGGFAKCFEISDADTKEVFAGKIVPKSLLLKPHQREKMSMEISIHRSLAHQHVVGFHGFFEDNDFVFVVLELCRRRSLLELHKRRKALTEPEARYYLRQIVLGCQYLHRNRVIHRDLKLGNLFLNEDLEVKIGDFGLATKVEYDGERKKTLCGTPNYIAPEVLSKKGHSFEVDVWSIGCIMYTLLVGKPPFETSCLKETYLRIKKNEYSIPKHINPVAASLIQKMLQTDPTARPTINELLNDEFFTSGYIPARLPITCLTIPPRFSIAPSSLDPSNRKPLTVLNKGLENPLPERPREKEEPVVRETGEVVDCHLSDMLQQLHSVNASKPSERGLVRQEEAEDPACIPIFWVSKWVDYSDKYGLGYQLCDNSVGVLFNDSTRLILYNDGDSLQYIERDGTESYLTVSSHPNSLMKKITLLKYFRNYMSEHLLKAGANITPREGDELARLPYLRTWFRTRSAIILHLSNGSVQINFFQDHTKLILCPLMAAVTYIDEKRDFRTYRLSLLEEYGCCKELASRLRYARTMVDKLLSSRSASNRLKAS
JMJD2A Tudor inh: blocks the human JMJD2A Tudor domain. O75164. AlphaScreen JMJD2A-Tudor / H3K4me3 peptide binding. Potency, µM (series often up to 114 µM), inactives show top-dose activity change, negative = inhibition, usual class: inhibitors. 390,000 compounds, 4.4% hits. AID 504339; note: % is set by controls: 0 for no effect and ±100 for the full control effect; nearly all actives have a fitted effect of over 50% in size
BAZ2B inh: inhibitors of human BAZ2B bromodomain; AlphaScreen BAZ2B-H3K14Ac peptide displacement; Potency, µM (top dose mostly 114 µM), for inactives: top-dose activity change, negative = inhibition, usual class: inhibitors; 360,000 compounds, 4.4% hits; note: % is set by controls: 0 for no effect and ±100 for the full control effect; nearly all actives have a fitted effect of over 60% in size
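BAZ2B 50 nM plus b-H3(5-23)K14Ac 50 nM, PBS pH 7.4/0.01% Tween-20, 30 min RT; compound added (max 110 uM), 30 min RT; streptavidin donor/Ni-chelate acceptor beads 10 ug/mL final, 20 min dark; AlphaScreen read.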
HP1b chromo inh: HP1-beta chromodomain-methylated histone interaction inhibition. Potency, µM (top dose mostly 114 µM), inactives show top-dose activity change, negative = inhibition, actives largely listed as inhibitors. AID 540317. P83916. 390,000 compounds, 0.56% hits. AlphaScreen HP1-beta / biotin-H3K9me3 peptide binding; note: nearly all actives have a fitted effect of over 70% in size
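Compound inhibition of the preformed complex between 50 nM HP1-beta and 50 nM biotinylated H3K9me3 peptide was read by AlphaScreen. Buffer was PBS pH 7.4 with 0.01% Tween-20. Incubations ran 30 min at room temperature, with 10 ug/mL donor/acceptor beads.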
* marks the source's active call; other numbers are inactive results; ? = inconclusive; nt = not tested or not shown; ! = repeats disagree; [ ] = dose if it differs, or a comment. Sampled rows, rich in hits. Any-hit rate of the full collection: about 12%. Calls come from the whole dose curve; as a rule, active = well fitted curve in the direction sought with a large enough effect; inconclusive = small, poorly fitted or top-dose-only effect, or another doubt; inactive = no such curve, though single readings can be large; an effect the other way counts as inactive or inconclusive. Potency is the fitted concentration of half-maximal effect.

SMILES	Sfp PPTase inh	G9a inh	PLK1 PBD inh	JMJD2A Tudor inh	BAZ2B inh	HP1b chromo inh
C=CCn1c(C)cc(C(=O)CSc2ccc(NC(C)=O)cc2)c1C	-17%	?	-16%	-2%[11.4 µM]	?	21%
Cc1nn(-c2nnc(C)c(=O)[nH]2)c(C)c1SCC(=O)Nc1ccc(F)cc1	32µM*	?	?	32µM*	50µM*	17%
CCn1c(=S)[nH]c2scc(-c3cccs3)c2c1=O	-5%	35µM*	-25%	-33%	-21%	27%
O=C(NCc1ccccc1)c1ccc(NC(=O)c2ccco2)cc1	7%	67%	-1%	-2%	-26%	43%
CCOC(=O)c1c(-c2ccc(C)o2)csc1NC(=S)NC(=O)N(C)C	56µM*	?	?	?	45µM*	?
CN(CCCNC(=O)c1ccc(N2CCCC2=O)cc1)c1ccccc1	-25%	10µM*	-4%	?	-34%	11%
COc1ccc(C2C(C(=O)c3ccco3)=C(O)C(=O)N2c2nnc(C)s2)cc1 (stereo unspecified)	10µM*	nt	-12%	-13%	50µM*	15%
O=C1c2ccccc2NC(c2cc(Cl)cc(Cl)c2O)N1Cc1cccnc1 (stereo unspecified)	-3%	79µM*	-14%	-25%	?	35%
CC1CCC/C(=N\NS(=O)(=O)c2ccccc2)C1 (stereo unspecified)	7%	32µM*	?	-3%[11.4 µM]	1%	21%
Nc1ccc(N2CCN(CCCCN3C(=O)C4CCCN4C3=O)CC2)cc1 (stereo unspecified)	-8%	10µM*	-3%	?	?	-28%
Cc1cc(C)c2c(=O)c(C#N)coc2c1	-3%	nt	17µM*	3%	4%	75%
COc1ccc(CNCC(O)COc2ccc(C(C)(C)c3ccccc3)cc2)cc1 (stereo unspecified)	56µM*	0%[2.33 µM]	9%	10µM*	40µM*	?
Cc1c(NC(=O)CN(c2ccccc2)S(=O)(=O)c2ccc(F)cc2)c(=O)n(-c2ccccc2)n1C	7%	nt	0%	-3%	-11%	18%
CCN1CCN(CC(=O)Nc2c(OC)cccc2OC)CC1	79µM*	40µM*	1%	5µM*	18µM*	45µM*
O=C(Cn1cnc2ccccc21)N/N=C/c1cccnc1	22%	-21%	-18%	-13%	-14%	36%
CCN(CC)C(=O)CSc1nc(-c2ccc(C)cc2)nc2c1Cc1c(CO)cnc(C)c1O2	nt	14µM*	nt	?	45µM*	-1%
CCOC(=O)C1CCCN(CCC(=O)Nc2cc(C)cc(C)c2)C1 (stereo unspecified)	-10%	18%	-7%	-9%	-4%	29%
O=C(CC1SC2=NCCN2C1=O)Nc1ccccc1 (stereo unspecified)	-5%	-18%	-9%	-12%	31%	5%
O=C(/C=C/c1cccs1)Nc1ccc(N2CCOCC2)c(S(=O)(=O)Nc2cc(Cl)ccc2Cl)c1	16%	56µM*	-12%	-20%	-27%	4%
Cc1cc(NC(=O)CN2CCN(S(=O)(=O)c3ccc(Cl)cc3)CC2)no1	17%	-49%[59 µM]	-6%	-13%	-6%	34%
Cc1nnc(Cc2ccco2)c2n[nH]c(C)c12	nt	nt	-5%	nt	nt	nt
COc1ccc(CN(Cc2ccccc2)C(=O)Nc2ccccc2)cc1COc1ccc(NC(C)=O)cc1	nt	nt	nt	?	nt	17%
CN1OC[C@@H]2CN(C(=O)CCc3ccccc3)[C@H](c3cccc(Oc4ccccc4)c3)C[C@@H]21	nt	nt	-2%	-17%	nt	40%
CCn1c(=O)cc(OCC(=O)Nc2ccccc2Cl)c2ccccc21	nt	1%[59 µM]	nt	-20%	5%	38%
CCN(CC)CCN(C(=O)c1cc2ccccc2cc1OC)c1nc2ccc(F)cc2s1	-26%	40µM*	-6%	32µM*	?	19%
SMILES	Sfp PPTase inh	G9a inh	PLK1 PBD inh	JMJD2A Tudor inh	BAZ2B inh	HP1b chromo inh
C=CC1=C(C(=O)O)N2C(=O)C(NC(=O)Cc3ccccc3)C2SC1 (stereo unspecified)	?	?	27µM*	40µM*	?	79µM*
COc1cc(/C=N/N=C2/C(=O)Nc3ccccc32)cc(OC)c1O	-18%	2.8µM*	-13%	?	50µM*	-55%
Cc1cc2c(nc1C)CCCN2C[C@H](C)O/N=C\[C@@H](C)[C@H](OCc1ccccc1)C(C)C	5%	nt	nt	nt	nt	nt
CCOc1ccc(CN2CCC(C(=O)N3CCN(c4ccccc4F)CC3)CC2)cc1OC	-17%	8.9µM*	-4%	7.1µM*	?	?
CCCc1ccc(O)c(N=Cc2cc(Br)cc(OCC)c2O)c1	-13%	5.6µM*	32%	?	?	22%
COc1cccc2cc(C(=O)OCc3ccccc3)c(=O)oc12	9%	?	-10%	-18%	-19%	26%
CN1CCN(C2=Cc3ccc(Cl)cc3Sc3ccc(F)cc32)CC1	?	?	-9%	56µM*	50µM*	-32%
COc1cc(SC)ccc1C(=O)N1CCN(c2ccc(O)cc2)CC1	56µM*	16µM*	9%	?	nt	?
O=C(NC1CCN(C(=S)Nc2ccccc2)CC1)C1CCCCC1	0%	14%	-10%	-12%	9%	-13%
COc1ccc(C)cc1NC(=O)NCCn1nnc2cc(S(=O)(=O)N(C)C)ccc21	nt	24%[59 µM]	nt	-10%	-9%	17%
CC[C@H](C)[C@H](NC(=O)[C@@H](NC(=O)[C@@H](NC(=O)[C@H](CCC(=O)O)NC(=O)[C@H](CCC(=O)O)NC(=O)[C@H](CCC(=O)O)NC(=O)[C@H](C)NC(=O)[C@@H](N)CC(C)C)C(C)C)C(C)C)C(=O)N[C@@H](CCCNC(=N)N)C(=O)N[C@@H](CO)C(=O)N[C@@H](C)C(=O)N[C@@H](CC(N)=O)C(=O)N[C@@H](Cc1ccccc1)C(=O)N[C@H](C(=O)N[C@@H](CC(=O)O)C(=O)N[C@@H](CC(N)=O)C(=O)O)[C@@H](C)O	5%	nt	nt	nt	nt	nt
CCOC(=O)[C@@H]1[C@H]2COc3cc(OC)ccc3[C@H]2N2C(=O)N(c3ccc(C(F)(F)F)cc3)C(=O)[C@]12C	nt	nt	-2%	-10%	nt	16%
Cc1ccccc1NC(=S)NCC1CCC(CNC(=S)Nc2ccccc2C)CC1 (stereo unspecified)	-15%	nt	-10%	-31%	-5%	16%
COc1cc2cc(C(c3nnnn3C(C)(C)C)N3CCc4ccccc43)c(=O)[nH]c2cc1OC (stereo unspecified)	-3%	?	-10%	?	?	-5%
c1ccc(CNc2ccc3c(c2)ncn3C2CCCCC2)nc1	-18%	7.9µM*	?	25µM*	20µM*	-18%
CCOc1ccc(NC(=O)c2c[nH]n3c(=O)cc(C4CCN(C(=O)OC(C)(C)C)CC4)nc23)cc1	1%	11µM*	?	-23%	-9%	14%
Nc1nc(Nc2ccccc2)nc2ccccc12	-12%	?	-8%	-6%[57.1 µM]	-32%	29%
CC(=O)c1cccc(NC(=S)N2CCN(c3ccccn3)CC2)c1	5%	nt	-11%	-28%	-22%	8%
O=C(CS(=O)(=O)c1cn(CC(=O)N2CCCC2)c2ccccc12)Nc1ccccc1	8%	26%	-5%	-1%	-8%	35%
CCN(CC)S(=O)(=O)c1ccc(C(=O)NCCN2C(=O)S/C(=C\c3cccnc3)C2=O)cc1	2%	?	-17%	-15%	4%	49%
